Over roughly 68,000 sequences, “fluorescence intensity (a.u.)” has its median near 9,100; the highest 2% begin near 16,000. The sample holds the highest values, similar sequences and a random draw of the others, so the mix is not that of the screen.
The sequences below were run against OsWRKY34 (Oryza sativa, UniProt Q0JBA9 1-250) (assay: protein-binding microarray (RPBM); PBS, 2% BSA, 51.3 ng/ul salmon testes DNA, 50 uM zinc acetate, 200 nM TF, 25 C, 1 h; high values mean tight binding). Conditions: protein: recombinant; tags: N-terminal polyhistidine and DsRed monomer fusion (pET32a); label: CyDye5-dUTP incorporated in the synthesized complementary strand; 3' TTTTT single-stranded linker to array surface; dsDNA, one strand shown.
Method in brief: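 Binding signal here means per-feature fluorescence intensity in arbitrary units. The values were read on an Axon 4000B scanner after a custom Agilent array, double-stranded by primer extension with Cy5-dUTP, was incubated with 200 nM protein at 25 °C for 1 h in PBS with 2% BSA, salmon testes DNA and 50 µM zinc acetate, then washed. The proteins were transcription factors with an N-terminal polyhistidine tag and DsRed, expressed in E. coli BL21-CodonPlus and purified on Ni–NTA.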

Chain of OsWRKY34 (Q0JBA9 entry or part of it): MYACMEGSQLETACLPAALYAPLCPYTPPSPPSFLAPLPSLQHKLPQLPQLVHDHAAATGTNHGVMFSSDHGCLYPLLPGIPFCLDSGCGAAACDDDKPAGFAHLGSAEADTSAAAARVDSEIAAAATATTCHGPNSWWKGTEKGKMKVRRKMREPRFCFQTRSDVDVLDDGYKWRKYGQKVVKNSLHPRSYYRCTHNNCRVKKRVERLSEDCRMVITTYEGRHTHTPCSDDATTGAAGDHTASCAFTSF

Sequence	binding signal
ACCGTTGATTTTTTTAAACATGTTTGACCGTTCGTCTTATCGGAGTCACCTAGTGCAG	17100 fluorescence intensity (a.u.)
CTTCGATTGGTTTGTTGGTTTGACTGGAATTCGGATGGATCGGAGTCACCTAGTGCAG	10100 fluorescence intensity (a.u.)
CCTCTCCTAGGTTAAGTTTTTTTGGGGCGAAGGGAGTATTCGGAGTCACCTAGTGCAG	8120 fluorescence intensity (a.u.)
TCTTCTTCTTGTTTCGGCTTCCGCCTCCGTCCCGCGCGCGCGGAGTCACCTAGTGCAG	13800 fluorescence intensity (a.u.)
CTACTATCATATTTTTTAATAGATGACTCCGTTGACTTTTCGGAGTCACCTAGTGCAG	16800 fluorescence intensity (a.u.)
GTTGACGTCTCCCAAGTGCCACACCCGCCGCCACGTCACTCGGAGTCACCTAGTGCAG	8880 fluorescence intensity (a.u.)
GTTTGACACCGTTGACTTTTTTAAATATGTTTGACCGTTTCGGAGTCACCTAGTGCAG	25000 fluorescence intensity (a.u.)
GCAACTGTGTTTTCAATTCTGCAAATGCTATTCTCTGTTACGGAGTCACCTAGTGCAG	11800 fluorescence intensity (a.u.)
TATATATTGTTTTTTTTTACGTTGTTGGTTCCGGATGTGACGGAGTCACCTAGTGCAG	9930 fluorescence intensity (a.u.)
TGCGGATGGGATGGAGAGCGCAGGAGGGGTGGGTTGTTGTCGGAGTCACCTAGTGCAG	10800 fluorescence intensity (a.u.)
TAGCTCCATTGTTCGATCTCATCTCCCTTAGCTAGCTACTCGGAGTCACCTAGTGCAG	8130 fluorescence intensity (a.u.)
AGCATCCGAATCCGGCCACCTCATCATCTCGCCTCGCTTCCGGAGTCACCTAGTGCAG	16900 fluorescence intensity (a.u.)
TAACTTCTCAACTTTTTCACCATCTAAACACAGTCTTCATCGGAGTCACCTAGTGCAG	8400 fluorescence intensity (a.u.)
CTTTCTTTGACTGTTGCCTTTTATTTTGTGCAGGTTGTATCGGAGTCACCTAGTGCAG	11300 fluorescence intensity (a.u.)
ATAGATGACGCCGTTGATTTTTTCTCATATGTTTGACCATCGGAGTCACCTAGTGCAG	11600 fluorescence intensity (a.u.)
TATTACTACCTTCATATTTTAATGTATGACGCCGTTGACTCGGAGTCACCTAGTGCAG	11900 fluorescence intensity (a.u.)
TTCTTTCCGTTGTGCTTGCTGCTTTTCTCTACTACCTTTTCGGAGTCACCTAGTGCAG	9900 fluorescence intensity (a.u.)
GGTAAAACATGTTGGATTTTATTTTGGTGGGATGTGCAATCGGAGTCACCTAGTGCAG	9620 fluorescence intensity (a.u.)
GAAATGTTGGTGACGGTGGAGGATTTTGTTGTTTTAGTGTCGGAGTCACCTAGTGCAG	9790 fluorescence intensity (a.u.)
AGTTTCAGAACTCACCTCTTTATTAATACATTTAGTTGTTCGGAGTCACCTAGTGCAG	8850 fluorescence intensity (a.u.)
ATTTAATTTCACCTACTACTACTACTATTCTTCTTATTAACGGAGTCACCTAGTGCAG	9430 fluorescence intensity (a.u.)
CATTGATTTTTTTTCTGTTTTCATGATCAATTTTTTTTCTCGGAGTCACCTAGTGCAG	11100 fluorescence intensity (a.u.)

Sequence	binding signal
AGTGGGTGGTGGTGGTGGTGGTGGTGCGAGGCCGTCGCTGCGGAGTCACCTAGTGCAG	20500 fluorescence intensity (a.u.)
TGTCTTAATTTCGTGGAAGGCCATAGCGGAGAGATCAAAACGGAGTCACCTAGTGCAG	17400 fluorescence intensity (a.u.)
GACCACTAGCAGCCTCGTAACGTTTGCCTCATTTCATCAGCGGAGTCACCTAGTGCAG	10500 fluorescence intensity (a.u.)
TTAATGTATGACGCCGTTGACTTTTTAATAAACGTTTGACCGGAGTCACCTAGTGCAG	40900 fluorescence intensity (a.u.)
AAGAAATCTCTTTGAAAAACTTGCATGCTAACTTGAGACGCGGAGTCACCTAGTGCAG	44900 fluorescence intensity (a.u.)
TGCACAAAGGTTATGCGATATCGACGGTATATTTCCACAACGGAGTCACCTAGTGCAG	9520 fluorescence intensity (a.u.)
AGTTTTGCACTGTTTATGTCTCACGTTTGACCGTTCGTTTCGGAGTCACCTAGTGCAG	11400 fluorescence intensity (a.u.)
GGGTATAAAGTCACTCTATTCGTTCTCACCGTTTTTTCGGCGGAGTCACCTAGTGCAG	8150 fluorescence intensity (a.u.)
GACGCCGTTGACTTTTTGACCAACGTTTGACCTTTCGTCTCGGAGTCACCTAGTGCAG	31400 fluorescence intensity (a.u.)
TTTTGCTACAGTGCTCGGATATATCTGGGACGTCCATTTTCGGAGTCACCTAGTGCAG	10200 fluorescence intensity (a.u.)
AACTCACTCTCGCGTTCGCGTCGTCTCCGGCCTTTTCTTGCGGAGTCACCTAGTGCAG	8870 fluorescence intensity (a.u.)
TTCTTGCCGGAGGAGGGGCAGGGGAGGGAGCCGGGCGGGACGGAGTCACCTAGTGCAG	23500 fluorescence intensity (a.u.)
ATATAGGTTACGGATTTGTCATTGGTCGTTGTATTCTTTTCGGAGTCACCTAGTGCAG	10600 fluorescence intensity (a.u.)
TCCTCCTCGCCGCCCGGCGAATCCCGCGCCTCCTCGCTTCCGGAGTCACCTAGTGCAG	9070 fluorescence intensity (a.u.)
CACAACTATTTCTACTTTTATCATTCCTACCTTTTCTAATCGGAGTCACCTAGTGCAG	8180 fluorescence intensity (a.u.)
AAAAAGTCAACGGCGTCAAACATTTAGGGATGGAGGGAGTCGGAGTCACCTAGTGCAG	8190 fluorescence intensity (a.u.)
GCGGCGTTGCGGATGGGGACGGGGACGGGGACGGCGGCGACGGAGTCACCTAGTGCAG	10400 fluorescence intensity (a.u.)
CGAGGTCGTTTGGTTTTCTTTTCCTTTTTGGTTGTGTGTTCGGAGTCACCTAGTGCAG	9070 fluorescence intensity (a.u.)
TTGTGGATTTTTTTTTTTTGAGAGGGATGGGTGTTTGATTCGGAGTCACCTAGTGCAG	10900 fluorescence intensity (a.u.)
CGCCTCTTTTCGTTTCGTTTCGCCGCCCGCTTCCGCCGCGCGGAGTCACCTAGTGCAG	23300 fluorescence intensity (a.u.)
GTTTTGTTGGGTCGGCGGCGGCGGGTGAGAGTGGAGAATGCGGAGTCACCTAGTGCAG	12900 fluorescence intensity (a.u.)
CACCGTTGACTTTTTCTCACATGTTTGACCATTCGTCTTACGGAGTCACCTAGTGCAG	48400 fluorescence intensity (a.u.)

— PMC7819943, “Rice protein-binding microarrays: a tool to detect cis-acting elements near promoter regions in rice”
